Compounds with a hit are over-represented: about 3% of the library has one in this group of screens.
SENP7 block = SENP7 protease inhibitors, primary screen, biochemical, luminescence, uHTS. inhibition, % at 5 µM. recombinant SENP7, Z-RLRGG-aminoluciferin luminescence, 40 min. Sentrin-specific protease 7 (Homo sapiens), Q9BQF6. AID 434973, 2010. actives 1.5% (n = 330,000);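 active means inhibition above about 50% at the single test dose, limit read from the data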;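 further: plate controls were DMSO with enzyme for no effect and no enzyme buffer wells for full effect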
Target sequence (Q9BQF6 706-1050 limits assumed): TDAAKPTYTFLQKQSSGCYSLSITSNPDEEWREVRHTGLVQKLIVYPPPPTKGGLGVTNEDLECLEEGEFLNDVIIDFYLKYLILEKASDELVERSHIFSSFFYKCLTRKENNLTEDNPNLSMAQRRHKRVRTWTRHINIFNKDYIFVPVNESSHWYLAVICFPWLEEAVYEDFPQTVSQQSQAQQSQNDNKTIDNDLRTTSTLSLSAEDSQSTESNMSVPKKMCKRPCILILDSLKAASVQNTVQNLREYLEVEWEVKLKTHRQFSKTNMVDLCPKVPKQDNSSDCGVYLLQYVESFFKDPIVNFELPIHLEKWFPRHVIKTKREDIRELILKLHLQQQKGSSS
SENP8 block-1 = human SENP8 protease inhibitors, primary screen, biochemical, fluorescence, Nedd8 protein substrate, uHTS | Sentrin-specific protease 8 (Homo sapiens), Q96LD8 | recombinant SENP8 | inhibition, % at 20 µM | actives 0.64% (n = 360,000); in the data active means inhibition mostly above about 40%, no sharp cut-off; inactive means mostly below about 27%
Target sequence (Q96LD8 whole entry, looked up): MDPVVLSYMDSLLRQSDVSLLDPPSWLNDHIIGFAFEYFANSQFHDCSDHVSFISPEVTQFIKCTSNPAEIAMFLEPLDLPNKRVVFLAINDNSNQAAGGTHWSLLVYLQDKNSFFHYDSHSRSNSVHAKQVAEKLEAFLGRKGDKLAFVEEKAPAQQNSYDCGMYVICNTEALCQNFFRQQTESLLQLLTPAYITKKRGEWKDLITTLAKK
SENP6 block = SENP6 protease inhibitors, primary screen, biochemical, luminescence, uHTS | Sentrin-specific protease 6 (Homo sapiens), Q9GZR1 | Recombinant SENP6 catalytic domain, aminoluciferin luminescence | inhibition, % at 10 µM | actives 1.8% (n = 330,000) | AID 2599, 2010;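 active means inhibition above about 50% at the single tested dose, limit read from the data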;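 further: plate controls were DMSO wells with enzyme for no effect and DMSO wells lacking enzyme for full effect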
C8 TRAIL sens = viability loss with TRAIL in NB7+C8 cells, primary screen, TRAIL sensitizer project, cell-based, ATPlite luminescence; inhibition (viability loss, TRAIL sensitization), % at 10 µM; AID 624354, 2012; actives 1% (n = 360,000);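 active means compounds causing at least 50% loss of cell viability in the single-dose screen, relative to plate controls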
SENP8 block-2 = SENP8 protease inhibitors, primary screen, biochemical, luminescence; Sentrin-specific protease 8 (Homo sapiens), Q96LD8; purified SENP8, Z-RLRGG-aminoluciferin cleavage; AID 2540, 2010; actives 1.2% (n = 330,000); inhibition, % at 10 µM; in the data active means inhibition above about 50%
PPC-1+TRAIL kill = compounds killing PPC-1 cancer cells with TRAIL present, primary screen, TRAIL potentiator project, ATPLite luminescence, uHTS; actives 0.41% (n = 220,000); cell killing (% activity), % at 4 µM or 5 µM; AID 1443, 2008; PPC-1 cells + TRAIL, ATPLite viability luminescence;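 active means cell killing above 50% in the first pass at 4 µM, then a duplicate retest at 5 µM averaging 50% or more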;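 further: plate controls were cells with TRAIL plus DMSO for no effect and medium-only wells lacking cells for full effect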
Numbers without * were called inactive; . = no result shown.

SMILES	SENP7 block	SENP8 block-1	SENP6 block	C8 TRAIL sens	SENP8 block-2	PPC-1+TRAIL kill
Cc1ccc(O)c(N=NC2=C(O)CC(C)(C)CC2=O)c1	-4	42*	-19	63*	-3	47
CN(C)/N=C/C=C1\CC/C(=C\c2ccc(F)c(F)c2)C1=O	-9	52*	5	6	-5	.
Fc1ccccc1-c1nc2ccccc2[nH]1	76*	-49	74*	23	63*	22
O=C(CCl)N(Cc1ccccc1)c1ccccc1	-1	21	2	96*	1	12
Cc1cccc(NS(=O)(=O)c2ccc3[nH]c(=O)[nH]c3c2)c1C	9	10	-1	9	4	.
c1ccc2c(c1)nnn1c3ccccc3nc21	96*	.	96*	.	86*	7
Cc1nc(-c2ccc(NC(=O)CC(C)C)cc2)cs1	-1	1	-12	53*	-11	27
COc1ccc2ccccc2c1C1CC(=O)N2CN(C)CSC2=C1C#N (stereo unspecified)	-1	42*	14	-3	4	2
Cc1ccc(-n2nnnc2SCC(=O)N2CCc3ccccc3C2)cc1	10	41*	12	-8	14	8
COc1ccc(Cl)cc1CC=NNC(=O)c1ccncc1	.	5	.	-4	.	.
Cc1ccc(S(=O)(=O)NC2CC(C)(C)N(O)C(C)(C)C2)cc1	5	35	17	-1	3	.
Oc1cccc(/C=N/NC(=S)Nc2cccnc2)c1O	.	-132	.	56*	.	27
Cc1cccc(NC(=S)N/N=C/c2ccc([N+](=O)[O-])s2)c1	0	24	50	48*	16	1
CN(C)c1ccc(N=Nc2ccccc2C(=O)OCC(=O)N2CCCCCC2)cc1	-2	57*	7	55*	-6	42
CCOC(=O)c1c(S(=O)(=O)N2CCCCCC2)c(C)n(C)c1C	-3	8	2	-7	-1	.
CN(C)c1oc(-c2ccccc2)nc1C#N	17	-311	11	-9	-1	-8
COc1ccccc1NC(CC(=O)c1ccccc1)C(=O)OCC(=O)c1ccc(C)c(C)c1 (stereo unspecified)	2	26	12	58*	-10	29
CCCCCCCCN1C(=O)[C@H](CC(=O)N2CCC(c3ccccc3)CC2)C[C@@]2(C(=O)OC)CC(C)(C)CC=C12	.	24	.	0	.	.
COc1ccccc1-c1noc(-c2ccccc2)n1	93*	17	92*	15	87*	34
COc1ccc(C(=O)Nc2ccccc2C(=O)N2CCCCCC2)cc1	-6	1	-6	19	-13	.
O=c1cc(-c2c(F)c(F)c(F)c(F)c2F)oc2ccccc12	2	-8	-13	77*	-8	-2
CC(=O)c1ccc(N2CCN(C(=O)c3ccc(C(=O)c4ccccc4)cc3)CC2)cc1	-10	-81	-14	25	-15	.
COc1ccc(-c2cn3cc(C(=O)NN)ccc3n2)cc1	-2	-432	-21	48	-10	39
Cc1ccsc1/C=N\NC(=O)c1n[nH]c2c1CCC2	93*	11	92*	44	85*	23
CCN(CC(=O)NC1CCS(=O)(=O)C1)c1ccc([N+](=O)[O-])cc1C#N (stereo unspecified)	1	-2	-15	4	-12	.
SMILES	SENP7 block	SENP8 block-1	SENP6 block	C8 TRAIL sens	SENP8 block-2	PPC-1+TRAIL kill
COc1ccc(S(N)(=O)=O)cc1C(=O)NNC(=O)CN(C)S(=O)(=O)c1ccc(Cl)cc1	-1	3	0	-20	10	.
COc1ccccc1CCNC(=O)c1cccc(S(=O)(=O)N2CCc3ccccc3C2)c1	-11	7	5	-7	-13	.
COc1ccccc1NC(=O)c1ccc(C(=O)Nc2ccccc2OC)nc1	3	6	15	4	-1	.
CSc1nsc(/C=C/Nc2ccc(F)cc2)c1C#N	7	-140	22	-1	7	16
C=CCn1c(C)cc(C2=NNC(=NC(C)(C)C)SC2)c1C	9	-4	83*	70*	51*	49
COc1ccc(OC)c(Nc2nc(-c3sc(NC(=O)c4ccccc4)nc3C)cs2)c1	53*	.	67*	.	52*	4
O=C(O)c1ccc(NC2=C(N3CCOCC3)C(=O)c3ccccc3C2=O)cc1	3	53*	43	13	12	27
COC(CN(C)C(=O)c1ccc2c(c1)NC(=O)c1ccccc1S2)OC	1	17	10	-12	0	.
O=[N+]([O-])c1ccc(-c2nc(C(Cl)Cl)c3ccccc3n2)cc1	-15	20	-6	60*	-6	12
O=C(c1ccc(OC2CCN(CCc3ccccc3)CC2)cc1)N1CCC[C@H]1CO	0	8	-6	-9	0	.
CN(Cc1ccc(Cl)cc1)C(=O)COC(=O)c1ccc(-c2ccc(O)cc2)cc1	-3	-393	11	26	-2	.
Cc1cccc(NC(=O)c2ccc3nccnc3c2)n1	3	-13	8	11	-4	.
Clc1ccc(OCc2cn3ccccc3n2)c2ncccc12	0	-60	-8	6	-1	-3
CC(C)(C)OC(=O)C[C@H]1C/C=C\C[C@H](CC(=O)NCCO)C(=O)N2CCC[C@@H]2COC1=O	4	17	-7	-12	-8	.
Cc1ccc(C(=O)Cc2nc3ccccc3[nH]2)cc1	4	-3	-20	9	-2	.
COc1ccc(Cl)cc1NC(=O)CN(C)C1CCCCC1	1	22	1	6	3	-14
Cc1ccccc1-c1nnc(-c2cccs2)o1	55*	-145	82*	8	55*	10
O=c1c2ccccc2ncn1-c1ccc(Cl)c(Cl)c1	6	10	-3	-2	-5	8
CCCc1cc2c(=O)c(-c3ccc4c(c3)OCCO4)coc2cc1OC(=O)c1ccco1	-1	11	6	56*	8	35
CN1/C(=C/c2cc[n+](C)c3ccccc23)C=Cc2ccccc21	.	58*	.	19	.	.
CC(/C=N/NC(=O)c1nn(C)c(C)c1Br)=C\c1ccccc1	5	3	-6	57*	-6	54*
CCOC(=O)c1c(C)nc2c(c1-c1cc(OC)ccc1OC)C(=O)c1ccccc1-2	-7	23	1	68*	-4	-4
C#CCOCCOCCOCCNc1nc(N2CCN(C(=O)CCCCCCCCCCNC(=O)[C@H](CCCCN)n3cc(C[C@@H](C)CC)nn3)CC2)nc(N2CCN(C(=O)CCCCCCCCCCNC(=O)[C@@H]([C@H](C)O)n3cc(C)nn3)CC2)n1	7	28	-44	96*	-32	.
S=C(NCCc1ccccn1)Nc1ccccc1Cl	3	14	-3	1	1	0
